Test [1] can be described thus: qHTS assay to identify aromatase inhibitors - cell viability counter screen (AID 743084;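 further: cells stimulated with testosterone during compound exposure; nearly all actives have a fitted effect of over 55% in size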). (In general: Quantitative high-throughput screening tests each substance at several concentrations.)
Test [2] concerns the target Aryl hydrocarbon receptor (Homo sapiens) (UniProt P35869). The test can be described thus: qHTS assay to identify small molecule that activate the aryl hydrocarbon receptor (AhR) signaling pathway (AID 743085). Further: nearly all actives have a fitted effect of over 15% in size. Further: potency means the concentration at half of the fitted maximal effect.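 On activation: HG2L7.5c1 human HepG2 liver cells with stably integrated DRE-driven firefly reporter; series mostly up to about 70 µM.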 In a few lines: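 Steps: seed HepG2-AhR-luc cells; allow 5 h at 37C; pin-transfer test compound or vehicle; incubate 24 h at 37C; add viability dye (30 min, 37C) and read fluorescence; add luciferase substrate (30 min, RT) and read luminescence.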

A short description of test [3]: qHTS assay to identify small molecule that activate the aryl hydrocarbon receptor (AhR) signaling pathway - cell viability counter screen (AID 743086). Further: series mostly up to about 70 µM; nearly all actives have a fitted effect of over 45% in size. In a few lines: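 Cytotoxicity counter screen: CellTiter-Fluor signal (30 min, 37 C) in 4000 HepG2 cells/well carrying the DRE-luciferase reporter, following 24 h compound exposure at 37 C.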
For test [4], the target named is Peroxisome proliferator-activated receptor gamma (Homo sapiens) (UniProt P37231). The test can be described thus: qHTS assay to identify small molecule agonists of the peroxisome proliferator-activated receptor gamma (PPARg) signaling pathway (AID 743094; active means well fitted activation curve with a large enough effect in the signal ratio in the repeat runs, not every such curve was filed as active; the % refers to the signal ratio). Summed up: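 Agonist activity was taken from a beta-lactamase reporter (FRET substrate, 1 h at room temperature) in HEK293H cells carrying a PPARg UAS-bla construct. Compounds in DMSO were incubated 17 h at 37C after a 5 h cell pre-incubation.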
Sequence of Peroxisome proliferator-activated receptor gamma (Homo sapiens) (P37231 whole entry, looked up): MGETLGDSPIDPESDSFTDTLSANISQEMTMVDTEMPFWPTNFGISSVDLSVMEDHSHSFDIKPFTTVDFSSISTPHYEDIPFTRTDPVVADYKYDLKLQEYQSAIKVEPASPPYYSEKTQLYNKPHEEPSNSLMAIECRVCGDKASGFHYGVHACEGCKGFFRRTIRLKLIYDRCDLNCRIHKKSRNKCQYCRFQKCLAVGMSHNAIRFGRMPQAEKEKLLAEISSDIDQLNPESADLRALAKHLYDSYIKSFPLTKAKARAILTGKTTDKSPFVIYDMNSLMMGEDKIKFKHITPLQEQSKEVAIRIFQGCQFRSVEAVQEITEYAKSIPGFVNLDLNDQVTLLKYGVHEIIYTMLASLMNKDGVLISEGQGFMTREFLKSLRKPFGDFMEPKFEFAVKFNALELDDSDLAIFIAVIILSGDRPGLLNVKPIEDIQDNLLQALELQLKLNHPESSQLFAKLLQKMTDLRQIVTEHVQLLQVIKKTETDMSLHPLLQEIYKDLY

The target is the same in test [5]. As to the kind of experiment: qHTS assay to identify small molecule antagonists of the peroxisome proliferator-activated receptor gamma (PPARg) signaling pathway (AID 743191; calls by dose curve; further: nearly all actives have a fitted effect of over 30% in size; further: potency means the concentration at half of the fitted maximal effect). In a few lines:
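Beta-lactamase reporter under UAS control in HEK293H PPARg-bla cells; compound treatment 17 h at 37C. Read-out: fluorescence intensity after 1 h room-temperature incubation with LiveBLAzer B/G FRET substrate.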

Test [6] can be described thus: qHTS assay to identify small molecule antagonists of the peroxisome proliferator-activated receptor gamma (PPARg) signaling pathway - cell viability counter screen (AID 743194). Further: nearly all actives have a fitted effect of over 55% in size. As to conditions: Potency: co-treated with 50 nM rosiglitazone unless noted. Summed up: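 Viability was measured as CellTiter-Glo luminescence in GeneBLAzer PPARg UAS-bla HEK293H cells. These cells had been exposed 17 h at 37 C to compounds together with rosiglitazone at 50 nM final, with the beta-lactamase readout taken in the same wells.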

A short description of test [7]: qHTS assay for small molecule agonists of the antioxidant response element (ARE) signaling pathway (AID 743202; active means well fitted activation curve with a large enough effect in the signal ratio in the repeat runs, not every such curve was filed as active; the % refers to the signal ratio). In a few lines:
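Beta-lactamase reporter activity, read as fluorescence intensity, reflects ARE/Nrf2 pathway induction in HepG2 cells after 16 h compound exposure at 37 C; substrate loading was 2 h at room temperature.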

Test [8] can be described thus: qHTS assay for small molecule agonists of the antioxidant response element (ARE) signaling pathway - cell viability counter screen (AID 743203; calls by dose curve; further: nearly all actives have a fitted effect of over 55% in size). Summed up:
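Viability counter screen: CellTiter-Glo luminescence, read after 30 min at room temperature, in ARE-bla HepG2 wells. Compound exposure lasted 16 h at 37C/5% CO2, following a 5 h pre-incubation of the cells after plating.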

A short description of test [9]: qHTS assay for small molecule activators of the heat shock response signaling pathway - cell viability counter screen (AID 743209). Further: nearly all actives have a fitted effect of over 50% in size. In a few lines:
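Cytotoxicity counter screen run in the same wells as the heat-shock bla reporter assay: HeLa HSE-bla cells, 5 h compound exposure at 37 C, viability read by CellTiter-Glo luminescence.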

Test [10] is described as follows: qHTS assay for small molecule activators of the heat shock response signaling pathway (AID 743210; active means well fitted activation curve with a large enough effect in the signal ratio in the repeat runs, with a control signal flat, not every such curve was filed as active; the % refers to the signal ratio;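 further: HeLa cells with beta-lactamase reporter driven by heat shock elements; series mostly up to about 63 µM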). Summed up:
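Fluorescence from a cleaved B/G FRET substrate (2.5 h, room temp) reports HSE-driven beta-lactamase in HeLa cells treated 5 h at 37 C with DMSO-dissolved compounds.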

Test [11] is described as follows: qHTS assay to identify small molecule agonists of the peroxisome proliferator-activated receptor delta (PPARd) signaling pathway - cell viability counter screen (AID 743211). Further: nearly all actives have a fitted effect of over 55% in size. In a few lines: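 Viability of GeneBLAzer PPARd UAS-bla HEK293H cells was assessed after 17 h compound incubation at 37C, using CellTiter-Glo reagent added after the reporter read and luminescence recorded 30 min later.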

For test [12], the target named is Peroxisome proliferator-activated receptor delta (Homo sapiens) (UniProt Q03181). As to the kind of experiment: qHTS assay to identify small molecule agonists of the peroxisome proliferator-activated receptor delta (PPARd) signaling pathway (AID 743212; calls by dose curve;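 further: HEK293H cells with PPARd UAS beta-lactamase reporter GeneBLAzer system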). In a few lines:
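Steps: seed PPARd-bla HEK293H cells; incubate 5 h, 37 C, 5% CO2; add compounds in DMSO; incubate, 37 C; add LiveBLAzer B/G FRET substrate; hold 2 h at room temperature; measure fluorescence.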

The nature of test [13]: qHTS assay to identify small molecule antagonists of the peroxisome proliferator-activated receptor delta (PPARd) signaling pathway - cell viability counter screen (AID 743213). Further: nearly all actives have a fitted effect of over 50% in size. In a few lines: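 HEK293H cells with the PPARd UAS-bla reporter, co-treated 17 h at 37 C with compounds and L165041 (300 nM final), were lysed with CellTiter-Glo. Luminescence indicated viable cell content.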

In test [14] the target is Peroxisome proliferator-activated receptor delta (Homo sapiens) (UniProt Q03181). The test can be described thus: qHTS assay to identify small molecule antagonists of the peroxisome proliferator-activated receptor delta (PPARd) signaling pathway (AID 743215; active means well fitted inhibition curve with a large enough effect in the signal ratio in the repeat runs, not every such curve was filed as active; the % refers to the signal ratio;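 further: cells stimulated with agonist L165041 at 300 nM final during compound exposure; series mostly up to about 62 µM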). Summed up:
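Agonist L165041 (300 nM final) added with compound to PPARd-bla HEK293H UAS-bla reporter cells; 17 h incubation at 37 C. Read-out: LiveBLAzer FRET substrate, 2 h at room temperature, fluorescence intensity.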

Test [15] is described as follows: qHTS assay to identify small molecule agonists of the farnesoid-X-receptor (FXR) signaling pathway - cell viability counter screen (AID 743218). Further: nearly all actives have a fitted effect of over 45% in size. In a few lines: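 Viability counter screen in the same wells: CellTiter-Glo luminescence, 30 min room-temperature incubation, measured after the beta-lactamase read. Cells were GeneBLAzer FXR-UAS-bla HEK 293T, compound-treated 16 h at 37C.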

Test [16] deals with Vitamin D3 receptor (Homo sapiens) (UniProt P11473). As to the kind of experiment: qHTS assay to identify small molecule agonists of the vitamin D receptor (VDR) signaling pathway (AID 743222; calls by dose curve). In a few lines: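 Agonist mode, beta-lactamase reporter: fluorescence from LiveBLAzer B/G FRET substrate (2 h, room temperature) read after 16 h compound treatment at 37 C of VDR-bla cells, which were pre-incubated 4 h after seeding.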
Sequence of Vitamin D3 receptor (Homo sapiens) (P11473 whole entry, looked up): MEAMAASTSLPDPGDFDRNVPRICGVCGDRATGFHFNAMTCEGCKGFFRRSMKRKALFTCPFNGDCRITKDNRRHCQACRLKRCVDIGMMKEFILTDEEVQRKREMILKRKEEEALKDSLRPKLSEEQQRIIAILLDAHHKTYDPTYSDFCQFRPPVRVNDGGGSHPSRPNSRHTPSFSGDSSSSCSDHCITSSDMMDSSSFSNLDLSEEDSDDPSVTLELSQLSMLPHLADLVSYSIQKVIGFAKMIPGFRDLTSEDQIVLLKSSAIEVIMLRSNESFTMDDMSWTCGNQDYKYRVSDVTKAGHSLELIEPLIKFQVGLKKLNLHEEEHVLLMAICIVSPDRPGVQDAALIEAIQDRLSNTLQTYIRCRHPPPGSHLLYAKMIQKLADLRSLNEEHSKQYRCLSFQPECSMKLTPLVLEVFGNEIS

The target is the same in test [17]. The test can be described thus: qHTS assay to identify small molecule antagonists of the vitamin D receptor (VDR) signaling pathway (AID 743223; active means well fitted inhibition curve with a large enough effect in the signal ratio in the repeat runs, not every such curve was filed as active; the % refers to the signal ratio). In a few lines:
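Fluorescence from LiveBLAzer B/G FRET substrate, read after 2 h at room temperature, reflects beta-lactamase reporter activity in VDR-bla cells treated 16 h at 37C with compounds and agonist 1alpha,25-dihydroxyvitamin D3 (3 nM final).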

Test [18] has as its target Bile acid receptor (Homo sapiens) (UniProt Q96RI1). The test can be described thus: qHTS assay to identify small molecule antagonists of the farnesoid-X-receptor (FXR) signaling pathway (AID 743217; active means well fitted inhibition curve with a large enough effect in the signal ratio in the repeat runs, not every such curve was filed as active; the % refers to the signal ratio). In a few lines:
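Antagonist mode: chenodeoxycholic acid at 50 uM final stimulates a UAS-driven beta-lactamase reporter in HEK 293T FXR-bla cells during 16 h, 37C compound exposure. Read-out is FRET substrate fluorescence after 2 h at room temperature.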

The target is the same in test [19]. As to the kind of experiment: qHTS assay to identify small molecule agonists of the farnesoid-X-receptor (FXR) signaling pathway (AID 743220; active means well fitted activation curve with a large enough effect in the signal ratio in the repeat runs, not every such curve was filed as active; the % refers to the signal ratio). Summed up: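 FXR-UAS-bla HEK 293T cells carrying a UAS-driven beta-lactamase reporter were plated for 5 h at 37C/5% CO2, then exposed to DMSO-dissolved Tox21 10K compounds for 16 h at 37C. A LiveBLAzer B/G FRET substrate was loaded for 2 h at room temperature before fluorescence reading.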

A short description of test [20]: qHTS assay to identify small molecule antagonists of the farnesoid-X-receptor (FXR) signaling pathway - cell viability counter screen (AID 743221; active means well fitted cell-killing curve with a large enough effect in the repeat runs, not every such curve was filed as active; further: nearly all actives have a fitted effect of over 50% in size). In a few lines:
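Quantitative HTS of the Tox21 10K library run in parallel with the beta-lactamase reporter read. HEK 293T cells carrying a UAS-driven bla reporter got compound and 50 uM CDCA (final) for 16 h; ATP-based luminescence followed.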

Several values for one entry are separate records, joined by “and”; a condition that tells them apart may be missing. Equal values may be shown once. Inconclusive results are not listed. Activity calls are given as the source filed them. Unless noted, the call rests on the fitted dose curve; in most records, active means well fitted curve in the direction sought with a large enough effect in the repeat runs; inconclusive means weak or mixed curves; inactive means no such curve, though single readings can be large; an effect the other way counts as inactive or inconclusive.

Sequence of Aryl hydrocarbon receptor (Homo sapiens) (P35869 whole entry, looked up): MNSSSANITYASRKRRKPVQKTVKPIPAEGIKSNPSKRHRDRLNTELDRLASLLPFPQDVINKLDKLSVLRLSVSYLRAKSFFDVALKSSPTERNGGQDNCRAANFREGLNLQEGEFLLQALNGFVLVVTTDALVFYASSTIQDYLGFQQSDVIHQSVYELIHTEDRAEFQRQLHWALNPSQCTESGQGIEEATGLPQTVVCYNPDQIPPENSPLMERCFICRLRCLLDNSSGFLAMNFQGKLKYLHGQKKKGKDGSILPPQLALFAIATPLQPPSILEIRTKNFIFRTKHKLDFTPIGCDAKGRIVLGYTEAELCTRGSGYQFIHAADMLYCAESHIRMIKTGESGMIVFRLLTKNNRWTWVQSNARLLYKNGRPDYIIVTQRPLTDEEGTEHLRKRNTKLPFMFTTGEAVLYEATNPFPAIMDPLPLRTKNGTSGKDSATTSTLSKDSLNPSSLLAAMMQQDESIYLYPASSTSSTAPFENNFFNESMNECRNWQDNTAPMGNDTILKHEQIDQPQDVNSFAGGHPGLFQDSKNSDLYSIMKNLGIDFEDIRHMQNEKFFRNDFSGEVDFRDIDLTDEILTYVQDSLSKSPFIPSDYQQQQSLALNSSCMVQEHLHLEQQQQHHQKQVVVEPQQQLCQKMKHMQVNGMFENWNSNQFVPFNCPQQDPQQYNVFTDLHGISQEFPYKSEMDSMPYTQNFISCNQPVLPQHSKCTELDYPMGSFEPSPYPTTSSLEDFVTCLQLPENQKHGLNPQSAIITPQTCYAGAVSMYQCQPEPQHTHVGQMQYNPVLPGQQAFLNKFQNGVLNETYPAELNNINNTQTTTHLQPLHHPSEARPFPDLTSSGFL
Sequence of Bile acid receptor (Homo sapiens) (Q96RI1 whole entry, looked up): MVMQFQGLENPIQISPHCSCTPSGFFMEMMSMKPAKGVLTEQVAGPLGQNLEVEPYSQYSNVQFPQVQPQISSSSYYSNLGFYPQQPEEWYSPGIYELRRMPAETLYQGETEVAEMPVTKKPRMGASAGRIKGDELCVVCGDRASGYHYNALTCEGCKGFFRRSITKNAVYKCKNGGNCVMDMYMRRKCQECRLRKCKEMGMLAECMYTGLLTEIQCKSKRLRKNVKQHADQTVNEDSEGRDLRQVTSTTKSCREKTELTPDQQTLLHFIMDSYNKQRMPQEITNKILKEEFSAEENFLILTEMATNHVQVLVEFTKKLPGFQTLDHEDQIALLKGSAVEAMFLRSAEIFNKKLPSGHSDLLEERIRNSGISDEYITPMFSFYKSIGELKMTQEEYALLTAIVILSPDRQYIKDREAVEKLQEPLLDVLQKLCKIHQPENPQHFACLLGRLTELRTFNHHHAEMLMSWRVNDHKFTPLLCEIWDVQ
Sequence of Peroxisome proliferator-activated receptor delta (Homo sapiens) (Q03181 whole entry, looked up): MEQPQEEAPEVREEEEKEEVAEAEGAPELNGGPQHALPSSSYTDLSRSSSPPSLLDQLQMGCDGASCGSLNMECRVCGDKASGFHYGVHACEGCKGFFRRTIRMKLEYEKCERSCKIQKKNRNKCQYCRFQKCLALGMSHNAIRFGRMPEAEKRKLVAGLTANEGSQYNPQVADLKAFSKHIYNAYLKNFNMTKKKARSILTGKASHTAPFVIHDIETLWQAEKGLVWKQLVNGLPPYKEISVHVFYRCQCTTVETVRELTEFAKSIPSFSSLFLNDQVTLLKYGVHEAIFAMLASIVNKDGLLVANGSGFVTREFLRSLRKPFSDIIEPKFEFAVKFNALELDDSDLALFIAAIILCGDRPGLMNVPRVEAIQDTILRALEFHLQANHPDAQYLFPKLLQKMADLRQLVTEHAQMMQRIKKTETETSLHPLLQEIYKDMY

Consider `Cc1cccc(C)c1[N+](=O)[O-]`, for which the Potency result in test [1], in [2], in test [3], in [4], in test [5] and in [6] was “inactive” each time. For the same molecule, the Potency entry in test [7], in test [8], in test [9], in [10], in test [11] and in test [12] was “inactive” each time. In addition, the Potency result in test [13], in test [14], in [15] and in [17] was “inactive” throughout. Moreover, in [16], the outcome was inactive.

On to `Nc1cccc(N)n1`, for which the Potency entry in test [1], in test [3], in [4], in [5], in test [6] and in test [7] was “inactive” each time. The Potency entry in [8], in test [9], in test [10], in test [11], in test [12] and in test [13] was “inactive” in each case. Moreover, the Potency entry in test [14], in [15] and in test [17] was “inactive” each time. Also, in test [2], the Potency is 52.6 µM (active) and 61.1 µM (active). Further, the molecule was classed as inactive in test [16].

`COCN(COC)c1nc(N(COC)COC)nc(N(COC)COC)n1`: the Potency result in test [1], in test [2], in test [3], in test [4], in [5] and in test [6] was “inactive” each time. Moreover, the Potency result in test [7], in test [8], in test [10], in test [11], in test [12] and in [13] was “inactive” each time. In addition, the Potency entry in [14], in [18], in test [15], in test [19], in [20] and in [17] was “inactive” throughout. Further, the molecule was classed as inactive in test [16].

For `CC(=O)OC/C=C(\C)CCC=C(C)C`, the Potency entry in [1], in test [2], in test [3], in [4], in test [5] and in test [6] was “inactive” in each case. Moreover, the Potency entry in [7], in test [8], in test [10], in test [11], in test [12] and in test [13] was “inactive” each time. The Potency entry in test [14], in test [15] and in test [20] was “inactive” in each case.

As for `C[Si](C)(C)N[Si](C)(C)C`, the Potency result in test [1], in test [2], in test [3], in [4], in [5] and in test [6] was “inactive” throughout. Moreover, the Potency result in test [7], in [8], in test [9], in [10], in [11] and in [13] was “inactive” each time. Besides, the Potency result in test [15] and in test [20] was “inactive” each time. Moreover, the outcome in [16] was inactive.

Consider `Cc1ccccc1C=O`, for which the Potency result in test [1], in [2], in test [3], in test [4], in test [5] and in test [6] was “inactive” each time. Further, the Potency result in test [7], in test [8], in test [9], in [10], in test [11] and in test [12] was “inactive” in each case. The Potency entry in test [13], in test [14], in [15], in test [20] and in test [17] was “inactive” throughout. In test [16], the result was inactive.

In the case of `COc1cc(NC(=O)CC(C)=O)c(OC)cc1Cl`, the Potency result in test [1], in [3], in test [6], in test [8], in [10] and in test [11] was “inactive” in each case. In addition, the Potency entry in test [12], in test [13], in test [15] and in [20] was “inactive” in each case. In addition, the Potency is 24.4 µM (active) and 686 nM (active) in test [2]; 19.5 µM (active) in test [5].

As for `O=C1OC(=O)c2c(Cl)c(Cl)c(Cl)c(Cl)c21`, the Potency entry in test [1], in test [2], in test [3], in [5], in test [6] and in test [7] was “inactive” throughout. The Potency result in test [8], in test [9], in [10], in test [11], in test [12] and in test [13] was “inactive” throughout. Also, the Potency result in [14], in test [18], in test [15], in test [19] and in test [20] was “inactive” throughout.

Turning to `O=C1C(N(CO)C(=O)NCO)N(CO)C(=O)N1CO` (centres undefined), the Potency entry in test [1], in test [2], in test [3], in test [4], in [6] and in [7] was “inactive” in each case. Moreover, the Potency result in [8], in [9], in test [10], in test [11], in test [13] and in test [15] was “inactive” throughout. Further, in [17], the Potency result was “inactive”. Further, the result in [16] was inactive.

For the origin of these results see PubChem BioAssay (Tox21).
